Compounds without any hit were thinned out: in the full panel of roughly 83,000, 20% have a hit.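 48-hour exposure, single concentration, 96-well plates; percent growth endpoint where 0 means no net growth. Active: below 10.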 Unmarked numbers belong to inactive results. Activity calls are given as the source filed them.
What was measured:
Test in all cases: NCI-60 one-dose screen, 48 h (100 = growth as untreated, 0 = no growth, -100 = all killed)
NCI-H23 lung = conditions: 10 µM unless noted
NCI-H226 lung = conditions: 10 µM unless noted
NCI-H322M lung = conditions: 10 µM unless noted
HOP-62 NSCLC = conditions: 10 µM unless noted
NCI-H460 lung = conditions: 10 µM unless noted
HOP-92 NSCLC = conditions: 10 µM unless noted
NCI-H522 lung = conditions: 10 µM unless noted
A549/ATCC NSCLC = conditions: 10 µM unless noted
786-0 renal = conditions: 10 µM unless noted
COLO 205 colon = conditions: 10 µM unless noted
DU-145 prostate = conditions: 10 µM unless noted
MALME-3M melanoma = conditions: 10 µM unless noted
MDA-MB-231 breast = conditions: 10 µM unless noted
RXF 393 renal = conditions: 10 µM unless noted
SF-268 CNS = conditions: 10 µM unless noted
SF-295 CNS = conditions: 10 µM unless noted
SF-539 CNS = conditions: 10 µM unless noted
UACC-257 melanoma = conditions: 10 µM
M14 melanoma = conditions: 10 µM unless noted

Compound	growth (NCI-H23 lung)	growth (NCI-H226 lung) [%]	growth (NCI-H322M lung)	growth (HOP-62 NSCLC) [%]	growth (NCI-H460 lung)	growth (HOP-92 NSCLC)	growth (NCI-H522 lung)	growth (A549/ATCC NSCLC) [%]	growth (786-0 renal)	growth (COLO 205 colon)	growth (DU-145 prostate)	growth (MALME-3M melanoma)	growth (MDA-MB-231 breast)	growth (RXF 393 renal)	growth (SF-268 CNS) [%]	growth (SF-295 CNS) [%]	growth (SF-539 CNS)	growth (UACC-257 melanoma)	growth (M14 melanoma)
C=C1C(=O)O[C@@H]2/C=C(/C)C3=CC(=O)[C@@](C)(C[C@H](OC(=O)/C(C)=C\C)[C@@H]12)O3	6.39% (active)	34.5	89.1%	82.4	27.2%	-11.8% (active)	-82.3% (active)	72.6	-56.5% (active)	-52.1% (active)	8.26% (active)	-22.9% (active)	-16.8% (active)	-65% (active)	30.2	55.9	-19.4% (active)	-36.2% (active)	-27.6% (active)
C/C(=C(/c1ccc(O)cc1)c1ccc(OCCN2CCCCCC2)cc1)c1ccccc1	45.5%	75.7	67%	65.8	19.2%	45%	65.6%	56.7	35.5%	-86.5% (active)	74.3%	2.85% (active)	43.1%	26%	71.3	44	10.7%	-27% (active)	-3.91% (active)
COCCOc1ccc(-c2csc(NC(=O)CN3CCN(CCO)CC3)n2)cc1NS(=O)(=O)c1cccc2c(N(C)C)cccc12	78%	70.9	68.4%	81	98.2%	13.3%	24.1%	92	37.1%	69.8%	92.5%	40.1%	79.3%	65.1%	90.5	70.3	61.9%		-71.7% (active)
CS(=O)(=O)c1nccc(-c2c(-c3ccc(F)c(OCc4ccc(F)cc4)c3)nc3sccn23)n1	99.2%	83.7	-78.2% (active)	68.3	10.3%	23%	53.9%	104	95.1%	109%	-96.4% (active)	111%	79.9%	84.2%	96.1	96.9	90.1%	-56.9% (active)	81.3%
CCOC(=O)CC(=O)CSC1=NC2C(NN1)N(C)C(=O)N2C (stereo not given)	75.5%	100	103%	107	105%	88.7%	72.8%	102	103%	108%	90.2%	61.6%	75.3%	105%	99.4	102	91.5%		81.3%
CS(=O)c1nccc(-c2c(-c3ccc(F)c(OCCc4ccccc4)c3)nc3sccn23)n1 (stereo not given)	86.1%	102	76.7%	98.2	57.3%	77%	-79.1% (active)	109	104%	80.7%	4.08% (active)	87.5%	84.7%	98.5%	101	101	95.9%	28.5%	76%
CS(=O)(=O)c1nccc(-c2c(-c3ccc(F)c(OCCc4ccc(F)cc4)c3)nc3sccn23)n1	10.7%	78.1	-89.1% (active)	15.1	-56% (active)	-26.3% (active)	-74.5% (active)	83.5	87.3%	86.9%	-91.6% (active)	91.7%	1.19% (active)	77.7%	82.8	89	76.3%	-81.4% (active)	83.9%
COc1ccc(/C(C)=C(\c2ccc(Cl)cc2)c2ccc(OCCN)cc2)cc1	82.2%	92	79.3%	106	60.8%	61.6%	102%	88.9	81.7%	32.6%	87.2%	83%	67.1%	68.3%	89.4	103	90%	94.7%	81.4%

— PubChem BioAssay (NCI)
